Assay [1] is described as follows: Quantitative High-Throughput drug screen in 47 multiple myeloma cell lines against the NCATS MIPE library collection: Delta47_JCRB cell viability assay (AID 1918925; further: nearly all actives have a fitted effect of over 45% in size). In short, it runs like this:
(§1)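 We plated 500 myeloma cells per well, pinned in MIPE 4.0 compounds, and incubated for 48 hours at 37C. ATP was then quantified with CellTiter-Glo, with DMSO and media-only wells defining 100% and 0%.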

A short description of assay [2]: Quantitative High-Throughput drug screen in 47 multiple myeloma cell lines against the NCATS MIPE library collection: EJM_DSMZ cell viability assay (AID 1918926; further: nearly all actives have a fitted effect of over 30% in size). In short, it runs like this: as §1
Assay [3] can be described thus: Quantitative High-Throughput drug screen in 47 multiple myeloma cell lines against the NCATS MIPE library collection: AMO1_DSMZ cell viability assay (AID 1918927; further: nearly all actives have a fitted effect of over 30% in size). In short, it runs like this:
as §1

Assay [4] is described as follows: Quantitative High-Throughput drug screen in 47 multiple myeloma cell lines against the NCATS MIPE library collection: ARP1_JJKsccF8 cell viability assay (AID 1918928; further: nearly all actives have a fitted effect of over 40% in size). In short, it runs like this:
(§2)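 Cell viability inhibition in this qHTS is measured via ATP content (CellTiter-Glo) after 48 h drug exposure at 37 °C. Wells hold 500 cells; DMSO-treated wells define 100% and medium-only wells 0%.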

Assay [5] can be described thus: Quantitative High-Throughput drug screen in 47 multiple myeloma cell lines against the NCATS MIPE library collection: ARD_JJKsccE7 cell viability assay (AID 1918929). In short, it runs like this: as §1
Assay [6] can be described thus: Quantitative High-Throughput drug screen in 47 multiple myeloma cell lines against the NCATS MIPE library collection: Karpas620_DSMZ cell viability assay (AID 1918959). Further: nearly all actives have a fitted effect of over 30% in size. In short, it runs like this:
(§3)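 qHTS of the MIPE 4.0 collection: 500 myeloma cells/well, 48 h drug exposure at 37C in 5% CO2, then CellTiter-Glo for 5 min at room temperature before luminescence reading.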

Assay [7] can be described thus: Quantitative High-Throughput drug screen in 47 multiple myeloma cell lines against the NCATS MIPE library collection: KMM1_JCRB cell viability assay (AID 1918960). Further: nearly all actives have a fitted effect of over 30% in size. In short, it runs like this: as §2
Assay [8] in a line: Quantitative High-Throughput drug screen in 47 multiple myeloma cell lines against the NCATS MIPE library collection: Karpas417_ECACC cell viability assay (AID 1918961). To be noted: Karpas417 myeloma viability, CellTiter-Glo ATP luminescence, 48 h; viability (% of DMSO): at 45.8 µM (top of the series). In short, it runs like this: (§4)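 Luminescent ATP measurement with CellTiter-Glo gives viability, scaled between DMSO-only wells (100%) and media-only wells (0%). Cells, 500 per well, faced library compounds for 48 hours at 37C.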

Assay [9] can be described thus: Quantitative High-Throughput drug screen in 47 multiple myeloma cell lines against the NCATS MIPE library collection: JIM3_ECACC cell viability assay (AID 1918963; further: nearly all actives have a fitted effect of over 35% in size). In short, it runs like this: as §3
The nature of assay [10]: Quantitative High-Throughput drug screen in 47 multiple myeloma cell lines against the NCATS MIPE library collection: JIM1_ECACC cell viability assay (AID 1918964). In short, it runs like this:
as §1

Assay [11] can be described thus: Quantitative High-Throughput drug screen in 47 multiple myeloma cell lines against the NCATS MIPE library collection: JJN3_DSMZ cell viability assay (AID 1918966; further: nearly all actives have a fitted effect of over 50% in size). In short, it runs like this: as §1
A short description of assay [12]: Quantitative High-Throughput drug screen in 47 multiple myeloma cell lines against the NCATS MIPE library collection: H1112_PLB cell viability assay (AID 1918967; further: nearly all actives have a fitted effect of over 30% in size). In short, it runs like this: as §1
Assay [13] is described as follows: Quantitative High-Throughput drug screen in 47 multiple myeloma cell lines against the NCATS MIPE library collection: KMS27_JCRB cell viability assay (AID 1918970). Further: nearly all actives have a fitted effect of over 30% in size. In short, it runs like this:
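Viability inhibition screen, 48 h compound exposure, luminescent ATP read-out.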

Assay [14] in a line: Quantitative High-Throughput drug screen in 47 multiple myeloma cell lines against the NCATS MIPE library collection: KMS12BM_JCRB cell viability assay (AID 1918971). Further: nearly all actives have a fitted effect of over 35% in size. In short, it runs like this:
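Steps: seed 500 cells per well; pin-transfer MIPE 4.0 library; incubate 48 h at 37C, 5% CO2, humidified; add CellTiter-Glo, 5 min room temperature; read luminescence.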

Assay [15] is described as follows: Quantitative High-Throughput drug screen in 47 multiple myeloma cell lines against the NCATS MIPE library collection: KMS12PE_JCRB cell viability assay (AID 1918972). Further: nearly all actives have a fitted effect of over 30% in size. In short, it runs like this: as §4
Assay [16] in a line: Quantitative High-Throughput drug screen in 47 multiple myeloma cell lines against the NCATS MIPE library collection: KMS20_JCRB cell viability assay (AID 1918973). Further: nearly all actives have a fitted effect of over 45% in size. In short, it runs like this:
as §1

The nature of assay [17]: Quantitative High-Throughput drug screen in 47 multiple myeloma cell lines against the NCATS MIPE library collection: KMS21BM_JCRB cell viability assay (AID 1918974). To be noted: ATP luminescence, 48 h; viability: at 45.8 µM (top of the series) unless noted. In short, it runs like this: as §1
A short description of assay [18]: Quantitative High-Throughput drug screen in 47 multiple myeloma cell lines against the NCATS MIPE library collection: KHM11_PLB cell viability assay (AID 1918962). Further: nearly all actives have a fitted effect of over 35% in size. In short, it runs like this:
as §3

Assay [19] is described as follows: Quantitative High-Throughput drug screen in 47 multiple myeloma cell lines against the NCATS MIPE library collection: INA6_PLB cell viability assay (AID 1918965; further: nearly all actives have a fitted effect of over 55% in size). In short, it runs like this:
as §4

Assay [20] in a line: Quantitative High-Throughput drug screen in 47 multiple myeloma cell lines against the NCATS MIPE library collection: Karpas25_ECACC cell viability assay (AID 1918968; further: nearly all actives have a fitted effect of over 35% in size). In short, it runs like this:
as §1

Among the data in PubChem BioAssay (NCATS) are Potency and viability (% of DMSO) values, retold here.

Inconclusive results are not listed. The source made the active and inactive calls. The call rests on the fitted dose curve; in most records, active means well fitted curve in the direction sought with a large enough effect; inconclusive means small, poorly fitted or top-dose-only effect, or another doubt; inactive means no such curve, though single readings can be large; an effect the other way counts as inactive or inconclusive.
Potency means the concentration at half of the fitted maximal effect.

`COc1ccc(F)c(F)c1C(=O)c1cnc(NC2CCN(S(C)(=O)=O)CC2)nc1N`: the Potency in assay [1] is 1.18 µM (active); in assay [2], 2.35 µM (active); in [3], 0.833 µM (active); in assay [4], 2.35 µM (active); in [5] it was 1.18 µM (active); in [6], 2.64 µM (active). For the same compound, the Potency in assay [7] was 1.87 µM (active); in [8] it was 0.743 µM (active); in assay [9], 1.87 µM (active); in [10] it was 1.18 µM (active); in assay [11], 1.32 µM (active); in assay [12], 1.87 µM (active). The Potency is 1.32 µM (active) in [13]; 1.18 µM (active) in assay [14]; 1.87 µM (active) in assay [15]; 2.09 µM (active) in assay [16]; 0.296 µM (active) in assay [17].
With `CC[C@@]1(O)C(=O)OCc2c1cc1n(c2=O)Cc2cc3cc(O)ccc3nc2-1`, the Potency in assay [1] is 0.187 µM (active); in assay [2] it was 0.372 µM (active); in assay [3], 0.0743 µM (active); in assay [4], 0.418 µM (active); in [5], 2.35 µM (active); in [6], 1.87 µM (active). Also, the Potency in assay [7] was 0.148 µM (active); in [18] it was 0.59 µM (active); in assay [9] it was 1.66 µM (active); in [10], 0.235 µM (active); in [19] it was 0.0166 µM (active); in assay [11] it was 1.87 µM (active). The Potency in [12] was 0.148 µM (active); in assay [20], 0.209 µM (active); in assay [13], 0.0187 µM (active); in [14], 0.526 µM (active); in assay [15] it was 1.05 µM (active); in [16], 0.235 µM (active).
`Nc1ccccc1NC(=O)c1ccc(CNc2nccc(-c3cccnc3)n2)cc1`: the Potency in assay [1] is 0.166 µM (active); in [2], 3.32 µM (active); in assay [3], 0.59 µM (active); in [4] it was 0.662 µM (active); in assay [5] it was 0.935 µM (active); in assay [6], 1.66 µM (active). In addition, the Potency in assay [7] was 1.05 µM (active); in assay [8], 0.469 µM (active); in [18], 2.64 µM (active); in assay [9], 2.64 µM (active); in [10] it was 1.32 µM (active); in [19], 0.296 µM (active). In addition, the Potency in [12] is 2.64 µM (active); in assay [20], 0.833 µM (active); in assay [14], 1.32 µM (active); in [15], 0.469 µM (active); in assay [16] it was 0.743 µM (active); in assay [17] it was 0.662 µM (active).
With `CC(=O)OCCN1C(=O)c2c(C)nc3ccc(S(=O)(=O)N4CCOCC4)cc3c2C1=O`, the Potency entry in assay [1], in assay [2], in assay [3], in assay [4], in assay [5] and in assay [6] was “inactive” throughout. The Potency entry in [7], in [9], in [10], in assay [19], in assay [20] and in assay [14] was “inactive” each time. Further, the Potency result in assay [15] is “inactive”. In addition, the viability (% of DMSO) in assay [8] was 109% (active).
Consider `C=CC(=O)Nc1cc2c(Nc3ccc(F)c(Cl)c3)ncnc2cc1C#CC(C)(C)N1CCN(C)CC1`, for which the Potency in [1] is 0.469 µM (active); in [2], 2.09 µM (active); in assay [3] it was 0.662 µM (active); in [4], 5.9 µM (active); in assay [5] it was 1.05 µM (active); in assay [6], 0.59 µM (active). Moreover, the Potency is 1.48 µM (active) in [7]; 0.59 µM (active) in [8]; 2.09 µM (active) in assay [18]; 1.66 µM (active) in assay [9]; 1.05 µM (active) in assay [10]; 0.418 µM (active) in [19]. Besides, the Potency is 5.26 µM (active) in assay [11]; 1.87 µM (active) in [12]; 0.526 µM (active) in [20]; 0.332 µM (active) in [14]; 0.296 µM (active) in [16]; 0.332 µM (active) in assay [17].
`Cc1cc(Nc2nc(N[C@@H](C)c3ccc(F)cc3)c(C#N)cc2F)n[nH]1`: the Potency in [1] was 2.96 µM (active); in assay [2], 16.6 µM (active); in assay [3], 0.235 µM (active); in [4] it was 1.05 µM (active); in assay [5], 0.332 µM (active); in assay [6], 0.296 µM (active). Moreover, the Potency is 1.87 µM (active) in assay [7]; 0.209 µM (active) in assay [8]; 8.33 µM (active) in [18]; 3.72 µM (active) in assay [9]; 0.296 µM (active) in [10]; 0.372 µM (active) in assay [19]. Besides, the Potency in [12] was 16.6 µM (active); in assay [20], 1.48 µM (active); in assay [13], 0.935 µM (active); in assay [15], 0.935 µM (active); in assay [16] it was 5.26 µM (active).
Consider `O=C(O)c1ccc2c(c1)nc(Nc1cccc(Cl)c1)c1ccncc12`, for which the Potency was 4.18 µM (active) in [1]; 9.35 µM (active) in assay [2]; 5.9 µM (active) in assay [3]; 9.35 µM (active) in assay [4]; 8.33 µM (active) in assay [5]; 4.18 µM (active) in assay [6]. In addition, the Potency in assay [7] is 4.69 µM (active); in assay [8] it was 0.935 µM (active); in [18], 5.9 µM (active); in assay [10] it was 6.62 µM (active); in [19], 1.66 µM (active); in assay [11], 9.35 µM (active). Moreover, the Potency is 6.62 µM (active) in assay [12]; 2.64 µM (active) in assay [20]; 10.5 µM (active) in assay [14]; 5.26 µM (active) in assay [15]; 3.32 µM (active) in assay [17].
On to `CCCCOc1c(C(=O)c2c(F)cc(C)cc2F)cnc2n[nH]cc12`, for which the Potency in assay [1] is 2.64 µM (active); in [2] it was 2.64 µM (active); in [3], 1.66 µM (active); in assay [4], 4.18 µM (active); in [5], 2.96 µM (active); in assay [6], 7.43 µM (active). In addition, the Potency in [7] is 2.35 µM (active); in assay [8], 2.35 µM (active); in assay [18], 3.72 µM (active); in assay [9] it was 8.33 µM (active); in [10], 2.96 µM (active); in assay [19], 4.18 µM (active). The Potency in assay [11] is 2.35 µM (active); in assay [12], 4.69 µM (active); in [20], 4.69 µM (active); in assay [13], 3.72 µM (active); in assay [14] it was 5.26 µM (active); in [16] it was 4.18 µM (active).
`CC(C)[C@H](C(=O)Nc1ccc(C(=O)NO)cc1)c1ccccc1`: the Potency is 0.372 µM (active) in assay [1]; 1.87 µM (active) in assay [2]; 0.469 µM (active) in assay [3]; 0.132 µM (active) in assay [4]; 0.418 µM (active) in [5]; 1.05 µM (active) in assay [6]. Also, the Potency in assay [7] is 0.662 µM (active); in assay [8], 0.469 µM (active); in assay [18], 1.32 µM (active); in assay [9], 1.48 µM (active); in assay [10] it was 0.332 µM (active); in assay [19], 0.235 µM (active). For the same compound, the Potency was 0.662 µM (active) in assay [11]; 1.05 µM (active) in [12]; 0.418 µM (active) in [20]; 2.09 µM (active) in assay [13]; 0.526 µM (active) in assay [14]; 0.526 µM (active) in assay [15]. Moreover, the Potency is 0.833 µM (active) in assay [16] and 0.105 µM (active) in [17].
